# Measurements as given in paper PMC12820563, “FoxP3 forms a head-to-head dimer in vivo and stabilizes its multimerization on adjacent microsatellites”.
# In all, about 16,000 sequences were measured (“rpm ratio (pull-down/input)”: median about 0.94, highest 2% from about 1.7 on). The list comes from a sample in which the highest values are over-represented; it also holds similar and randomly drawn sequences.
# Biological target: T1, MBP-FoxP1dN (Mus musculus, UniProt P58462 326-579)
# T1 sequence: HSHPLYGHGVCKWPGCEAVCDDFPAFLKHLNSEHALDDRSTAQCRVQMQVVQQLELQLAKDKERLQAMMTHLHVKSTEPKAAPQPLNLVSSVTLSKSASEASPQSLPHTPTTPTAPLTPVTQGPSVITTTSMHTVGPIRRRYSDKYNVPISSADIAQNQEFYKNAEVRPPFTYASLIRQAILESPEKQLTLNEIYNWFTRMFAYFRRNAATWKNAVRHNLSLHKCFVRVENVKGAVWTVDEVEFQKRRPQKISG
# Experiment: PD-seq (MBP pull-down with sequencing); 20 mM Tris-HCl pH 7.5, 100 mM NaCl, 1.5 mM MgCl2, 0.4 uM protein, 0.1 uM dsDNA library, 30 min, room temperature, amylose pull-down; high values mean tight binding
# Conditions: protein: recombinant; tags: His6-MBP; chain copies: 2; dsDNA, one strand shown
# Procedure, shortened: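 Binding is the reads-per-million enrichment of pull-down relative to input, pooled across replicates. For this, 0.4 µM His6-MBP-tagged mouse FoxP3 or FoxP1 fragment lacking the N-terminus, made in E. coli, was incubated with 0.1 µM Klenow-filled double-stranded degenerate DNA library for 30 min at room temperature in Tris pH 7.5 buffer with NaCl and MgCl2. Complexes bound to amylose resin were washed three times before proteinase K released the DNA for PCR barcoding and Illumina sequencing.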
row,Sequence,binding signal
1,GATGATTGTTCTCCCAGCTGATGAATTCGATTGCTCGAGTAAACAAATTTTCCTAATCTTTCTGTTCAAGCGCCATCTAC,0.842 RPM ratio (pull-down/input)
2,GATGATTGTTCTCCCAGCTGATGAATTGGCTTTCTCGAGTAAACAAATTTTCCTAATCTTTCTGTTCAAGCGCCATCTAC,0.862 RPM ratio (pull-down/input)
3,GATGATTGTTCTCCCAGCTGATGAATTATTATCATCGAGTAAACAAATTTTCCTAATCTTTCTGTTCAAGCGCCATCTAC,1.38 RPM ratio (pull-down/input)
4,GATGATTGTTCTCCCAGCTGATGAATTGAATCTGTCGAGTAAACAAATTTTCCTAATCTTTCTGTTCAAGCGCCATCTAC,0.897 RPM ratio (pull-down/input)
5,GATGATTGTTCTCCCAGCTGATGAATTAATTATGTCGAGTAAACAAATTTTCCTAATCTTTCTGTTCAAGCGCCATCTAC,1.07 RPM ratio (pull-down/input)
6,GATGATTGTTCTCCCAGCTGATGAATTTTTTTGCTCGAGTAAACAAATTTTCCTAATCTTTCTGTTCAAGCGCCATCTAC,0.948 RPM ratio (pull-down/input)
7,GATGATTGTTCTCCCAGCTGATGAATTAAGGACATCGAGTAAACAAATTTTCCTAATCTTTCTGTTCAAGCGCCATCTAC,1.06 RPM ratio (pull-down/input)
8,GATGATTGTTCTCCCAGCTGATGAATTTCGGCTGTCGAGTAAACAAATTTTCCTAATCTTTCTGTTCAAGCGCCATCTAC,0.82 RPM ratio (pull-down/input)
9,GATGATTGTTCTCCCAGCTGATGAATTAAACTCCTCGAGTAAACAAATTTTCCTAATCTTTCTGTTCAAGCGCCATCTAC,0.846 RPM ratio (pull-down/input)
10,GATGATTGTTCTCCCAGCTGATGAATTCGGACCGTCGAGTAAACAAATTTTCCTAATCTTTCTGTTCAAGCGCCATCTAC,0.773 RPM ratio (pull-down/input)
11,GATGATTGTTCTCCCAGCTGATGAATTTTTGTACTCGAGTAAACAAATTTTCCTAATCTTTCTGTTCAAGCGCCATCTAC,1.14 RPM ratio (pull-down/input)
12,GATGATTGTTCTCCCAGCTGATGAATTATGACTGTCGAGTAAACAAATTTTCCTAATCTTTCTGTTCAAGCGCCATCTAC,0.934 RPM ratio (pull-down/input)
13,GATGATTGTTCTCCCAGCTGATGAATTCTCTCTTTCGAGTAAACAAATTTTCCTAATCTTTCTGTTCAAGCGCCATCTAC,0.917 RPM ratio (pull-down/input)
14,GATGATTGTTCTCCCAGCTGATGAATTTTTTACGTCGAGTAAACAAATTTTCCTAATCTTTCTGTTCAAGCGCCATCTAC,0.984 RPM ratio (pull-down/input)
15,GATGATTGTTCTCCCAGCTGATGAATTTTGTTGTTCGAGTAAACAAATTTTCCTAATCTTTCTGTTCAAGCGCCATCTAC,2.84 RPM ratio (pull-down/input)
16,GATGATTGTTCTCCCAGCTGATGAATTCCCGTTTTCGAGTAAACAAATTTTCCTAATCTTTCTGTTCAAGCGCCATCTAC,0.97 RPM ratio (pull-down/input)
17,GATGATTGTTCTCCCAGCTGATGAATTCAATGAATCGAGTAAACAAATTTTCCTAATCTTTCTGTTCAAGCGCCATCTAC,0.93 RPM ratio (pull-down/input)
18,GATGATTGTTCTCCCAGCTGATGAATTCAGGGGGTCGAGTAAACAAATTTTCCTAATCTTTCTGTTCAAGCGCCATCTAC,0.723 RPM ratio (pull-down/input)
19,GATGATTGTTCTCCCAGCTGATGAATTATTAATGTCGAGTAAACAAATTTTCCTAATCTTTCTGTTCAAGCGCCATCTAC,1.35 RPM ratio (pull-down/input)
20,GATGATTGTTCTCCCAGCTGATGAATTAAAAAGTTCGAGTAAACAAATTTTCCTAATCTTTCTGTTCAAGCGCCATCTAC,0.935 RPM ratio (pull-down/input)

row,Sequence,binding signal
1,GATGATTGTTCTCCCAGCTGATGAATTTTTGTATTCGAGTAAACAAATTTTCCTAATCTTTCTGTTCAAGCGCCATCTAC,1.8 RPM ratio (pull-down/input)
2,GATGATTGTTCTCCCAGCTGATGAATTGGCGCTATCGAGTAAACAAATTTTCCTAATCTTTCTGTTCAAGCGCCATCTAC,0.954 RPM ratio (pull-down/input)
3,GATGATTGTTCTCCCAGCTGATGAATTTGGTTAGTCGAGTAAACAAATTTTCCTAATCTTTCTGTTCAAGCGCCATCTAC,0.953 RPM ratio (pull-down/input)
4,GATGATTGTTCTCCCAGCTGATGAATTCTTTCAATCGAGTAAACAAATTTTCCTAATCTTTCTGTTCAAGCGCCATCTAC,0.972 RPM ratio (pull-down/input)
5,GATGATTGTTCTCCCAGCTGATGAATTCGTTATTTCGAGTAAACAAATTTTCCTAATCTTTCTGTTCAAGCGCCATCTAC,1.14 RPM ratio (pull-down/input)
6,GATGATTGTTCTCCCAGCTGATGAATTATTAATTTCGAGTAAACAAATTTTCCTAATCTTTCTGTTCAAGCGCCATCTAC,1.34 RPM ratio (pull-down/input)
7,GATGATTGTTCTCCCAGCTGATGAATTTGTGTCGTCGAGTAAACAAATTTTCCTAATCTTTCTGTTCAAGCGCCATCTAC,1.23 RPM ratio (pull-down/input)
8,GATGATTGTTCTCCCAGCTGATGAATTGTACAAATCGAGTAAACAAATTTTCCTAATCTTTCTGTTCAAGCGCCATCTAC,1.35 RPM ratio (pull-down/input)
9,GATGATTGTTCTCCCAGCTGATGAATTGTTTATCTCGAGTAAACAAATTTTCCTAATCTTTCTGTTCAAGCGCCATCTAC,2.68 RPM ratio (pull-down/input)
10,GATGATTGTTCTCCCAGCTGATGAATTATGATTGTCGAGTAAACAAATTTTCCTAATCTTTCTGTTCAAGCGCCATCTAC,1.45 RPM ratio (pull-down/input)
11,GATGATTGTTCTCCCAGCTGATGAATTTTATATGTCGAGTAAACAAATTTTCCTAATCTTTCTGTTCAAGCGCCATCTAC,0.988 RPM ratio (pull-down/input)
12,GATGATTGTTCTCCCAGCTGATGAATTATATTGATCGAGTAAACAAATTTTCCTAATCTTTCTGTTCAAGCGCCATCTAC,2.09 RPM ratio (pull-down/input)
13,GATGATTGTTCTCCCAGCTGATGAATTAACAAGGTCGAGTAAACAAATTTTCCTAATCTTTCTGTTCAAGCGCCATCTAC,1 RPM ratio (pull-down/input)
14,GATGATTGTTCTCCCAGCTGATGAATTGTGTGTGTCGAGTAAACAAATTTTCCTAATCTTTCTGTTCAAGCGCCATCTAC,1.52 RPM ratio (pull-down/input)
15,GATGATTGTTCTCCCAGCTGATGAATTGGTCTGGTCGAGTAAACAAATTTTCCTAATCTTTCTGTTCAAGCGCCATCTAC,0.807 RPM ratio (pull-down/input)
16,GATGATTGTTCTCCCAGCTGATGAATTGTAATTATCGAGTAAACAAATTTTCCTAATCTTTCTGTTCAAGCGCCATCTAC,1.54 RPM ratio (pull-down/input)
17,GATGATTGTTCTCCCAGCTGATGAATTATTATTTTCGAGTAAACAAATTTTCCTAATCTTTCTGTTCAAGCGCCATCTAC,3.1 RPM ratio (pull-down/input)
18,GATGATTGTTCTCCCAGCTGATGAATTTGAAATCTCGAGTAAACAAATTTTCCTAATCTTTCTGTTCAAGCGCCATCTAC,0.737 RPM ratio (pull-down/input)
19,GATGATTGTTCTCCCAGCTGATGAATTTATTGTCTCGAGTAAACAAATTTTCCTAATCTTTCTGTTCAAGCGCCATCTAC,1.78 RPM ratio (pull-down/input)
20,GATGATTGTTCTCCCAGCTGATGAATTGGCTATGTCGAGTAAACAAATTTTCCTAATCTTTCTGTTCAAGCGCCATCTAC,0.854 RPM ratio (pull-down/input)
